Shown are actives, neighbours in structure and some others; about 11% of the full set was active somewhere.
VDR inh: blocks the human vitamin D receptor; 0.93% of 400,000 active; Potency, µM, actives largely listed as inhibitors; VDR-SRC2-3 peptide fluorescence polarization, 2 h; P11473
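Inhibition of the VDR/SRC2-3 peptide interaction is quantified by fluorescence polarization. Compounds (23 nl, pintool) incubate with the reagents for 2 hours at ambient room temperature.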
BAZ2B block: inhibitors of human BAZ2B bromodomain; Potency, µM (top dose mostly 114 µM), actives largely listed as inhibitors; Q9UIF8; 4.4% of 360,000 active; AID 504333; AlphaScreen BAZ2B-H3K14Ac peptide displacement; further: nearly all actives have a fitted effect of over 60% in size
Target sequence (Q9UIF8 whole entry, looked up): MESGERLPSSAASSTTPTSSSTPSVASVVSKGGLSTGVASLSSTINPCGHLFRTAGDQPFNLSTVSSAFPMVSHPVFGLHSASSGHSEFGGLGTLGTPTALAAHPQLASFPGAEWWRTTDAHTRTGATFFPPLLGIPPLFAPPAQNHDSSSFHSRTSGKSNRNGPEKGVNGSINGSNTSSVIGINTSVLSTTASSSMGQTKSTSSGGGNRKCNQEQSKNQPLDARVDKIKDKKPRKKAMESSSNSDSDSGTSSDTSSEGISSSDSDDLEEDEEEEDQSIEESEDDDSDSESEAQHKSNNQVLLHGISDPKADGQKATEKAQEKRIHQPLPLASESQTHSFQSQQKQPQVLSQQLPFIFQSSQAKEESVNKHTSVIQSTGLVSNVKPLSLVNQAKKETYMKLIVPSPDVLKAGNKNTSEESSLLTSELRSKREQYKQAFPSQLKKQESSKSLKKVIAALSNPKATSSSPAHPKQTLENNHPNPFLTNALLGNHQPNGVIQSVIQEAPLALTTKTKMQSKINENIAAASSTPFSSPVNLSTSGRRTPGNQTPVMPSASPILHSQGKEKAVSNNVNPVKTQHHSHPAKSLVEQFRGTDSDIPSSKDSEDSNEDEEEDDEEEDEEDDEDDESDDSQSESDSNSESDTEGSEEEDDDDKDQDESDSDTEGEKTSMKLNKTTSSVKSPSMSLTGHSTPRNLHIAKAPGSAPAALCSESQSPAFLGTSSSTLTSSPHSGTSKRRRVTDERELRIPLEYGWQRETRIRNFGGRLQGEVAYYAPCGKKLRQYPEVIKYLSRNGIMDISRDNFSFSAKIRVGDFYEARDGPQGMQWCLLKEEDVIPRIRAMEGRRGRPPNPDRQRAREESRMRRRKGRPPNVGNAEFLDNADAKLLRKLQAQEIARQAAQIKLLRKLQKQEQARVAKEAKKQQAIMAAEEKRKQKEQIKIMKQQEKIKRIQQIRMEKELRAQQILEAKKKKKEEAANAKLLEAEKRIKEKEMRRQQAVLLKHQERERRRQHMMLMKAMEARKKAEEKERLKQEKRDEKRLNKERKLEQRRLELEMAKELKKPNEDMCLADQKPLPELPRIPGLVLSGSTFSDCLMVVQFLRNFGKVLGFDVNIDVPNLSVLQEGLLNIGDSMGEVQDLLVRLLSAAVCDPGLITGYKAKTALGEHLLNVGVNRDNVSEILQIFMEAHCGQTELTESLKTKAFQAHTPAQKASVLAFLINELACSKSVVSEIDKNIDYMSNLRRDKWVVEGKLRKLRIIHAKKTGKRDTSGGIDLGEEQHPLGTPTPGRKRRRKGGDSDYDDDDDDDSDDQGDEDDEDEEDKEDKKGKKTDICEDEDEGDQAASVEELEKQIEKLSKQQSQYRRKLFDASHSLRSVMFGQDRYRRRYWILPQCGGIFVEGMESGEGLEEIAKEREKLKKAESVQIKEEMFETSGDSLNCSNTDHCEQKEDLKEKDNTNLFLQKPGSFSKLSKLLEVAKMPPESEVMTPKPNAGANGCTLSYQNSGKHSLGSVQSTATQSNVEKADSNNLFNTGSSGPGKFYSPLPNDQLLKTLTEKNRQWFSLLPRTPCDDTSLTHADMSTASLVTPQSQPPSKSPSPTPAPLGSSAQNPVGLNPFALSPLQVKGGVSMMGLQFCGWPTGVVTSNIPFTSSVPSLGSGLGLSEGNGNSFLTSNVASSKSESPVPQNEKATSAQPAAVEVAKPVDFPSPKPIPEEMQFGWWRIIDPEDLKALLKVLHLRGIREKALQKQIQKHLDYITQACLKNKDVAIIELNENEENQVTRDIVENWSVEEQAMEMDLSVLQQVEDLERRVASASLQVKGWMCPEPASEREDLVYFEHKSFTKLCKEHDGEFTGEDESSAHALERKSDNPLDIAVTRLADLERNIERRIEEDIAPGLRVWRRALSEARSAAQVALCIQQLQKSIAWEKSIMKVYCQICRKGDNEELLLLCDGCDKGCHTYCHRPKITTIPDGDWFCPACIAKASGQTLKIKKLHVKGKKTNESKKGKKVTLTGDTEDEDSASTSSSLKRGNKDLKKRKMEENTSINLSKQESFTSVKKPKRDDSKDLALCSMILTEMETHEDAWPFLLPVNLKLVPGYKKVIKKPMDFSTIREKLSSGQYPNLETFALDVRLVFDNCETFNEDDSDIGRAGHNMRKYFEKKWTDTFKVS
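Protein-peptide AlphaScreen: BAZ2B 50 nM, b-H3K14Ac 50 nM, 1x PBS pH 7.4 + 0.01% Tween-20. Preincubation 30 min RT; cpd 30 min RT (top 110 uM); beads 20 min RT, light-protected.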
HP1b chromo inh: HP1-beta chromodomain-methylated histone interaction inhibition; AlphaScreen HP1-beta / biotin-H3K9me3 peptide binding; Potency, µM (titrated, usually from 114 µM), usual class: inhibitors; 0.56% of 390,000 active; AID 540317; further: nearly all actives have a fitted effect of over 70% in size
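AlphaScreen: HP1-beta (50 nM) preformed 30 min with biotin-H3(1-18)K9me3 peptide (50 nM) in PBS pH 7.4, 0.01% Tween-20. Compound added for 30 min at RT, then streptavidin donor/nickel chelate acceptor beads (10 ug/mL) for 30 min.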
JMJD2A Tudor: blocks the human JMJD2A Tudor domain; AlphaScreen JMJD2A-Tudor / H3K4me3 peptide binding; Potency, µM (top dose mostly 114 µM), usual class: inhibitors; 4.4% of 390,000 active; O75164; further: nearly all actives have a fitted effect of over 50% in size
G9a inh: blocks human histone lysine methyltransferase G9a; AID 504332; 8.8% of 350,000 active; Q96KQ7; G9a H3K9 monomethylation, AlphaScreen, 2 h; Potency, µM (titrated, usually from 102 µM), actives largely listed as inhibitors; further: nearly all actives have a fitted effect of over 75% in size
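AlphaScreen read-out: biotin-H3K9 peptide (500 nM) methylation by 20 nM enzyme with 20 uM SAM, 2 h at room temperature after 15 min compound preincubation; anti-monomethyl H3K9 antibody plus donor/acceptor beads, 10 min dark.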
PLK1 PBD inh: PLK1 (human) polo-box domain binding inhibition | P53350 | Potency, µM, usual class: inhibitors | 2.8% of 360,000 active | Plk1 PBD binding of FITC phosphopeptide, fluorescence polarization; further: series mostly up to about 57 µM; nearly all actives have a fitted effect of over 65% in size
Numbers stand for hits; – = inactive; ? = inconclusive; · = no result given; [ ] = dose if it differs, or a comment. The call rests on the fitted dose curve; in most records, active means well fitted curve in the direction sought with a large enough effect; inconclusive means small, poorly fitted or top-dose-only effect, or another doubt; inactive means no such curve, though single readings can be large; an effect the other way counts as inactive or inconclusive.

SMILES | VDR inh | BAZ2B block | HP1b chromo inh | JMJD2A Tudor | G9a inh | PLK1 PBD inh
Cc1cc2nc(SCCOC(=O)Nc3ccc(Cl)cc3)nc(C)c2cc1C | – | – | – | – | 2µM | –
O=[N+]([O-])c1ccc(CSc2ccc(S(=O)(=O)N3CCCCCC3)cn2)cc1 | – | – | – | – | ? | –
COC(=O)c1ccc(CNC(=O)COC(=O)/C=C/c2cc(OC)c(OC)c(OC)c2)cc1 | – | · | – | – | · | –
CC(C)(C)NC(=O)C1(C)CCC(=O)N1C1CCN(Cc2ccccc2)CC1 (stereo unspecified) | · | · | · | · | · | –
Cc1[nH]c(=O)[nH]c(=O)c1NC(=O)c1ccccc1[N+](=O)[O-] | · | · | · | · | · | –
CCOC(=O)Cc1csc(N/N=C\c2cccc(Br)c2)n1 | ? | – | – | 28.2µM | –[0.0925 µM] | 23.8µM
Cn1c(=O)[nH]c(=O)c2c1nc(N1CCN(c3cccc(Cl)c3)CC1)n2CCCc1ccccc1 | · | – | · | · | 17.8µM | ·
Cn1c(=O)c2ccccc2n2c(=S)[nH]nc12 | – | – | 79µM | 3.2µM | 6.3µM | –
COc1ccc(S(=O)(=O)Cc2ccc(C(=O)N3CCN(c4cc(Cl)ccc4C)CC3)o2)cc1 | – | – | – | – | 25µM | –
CCC1(c2ccccc2)NC(=O)N(CC(=O)NC2(C#N)CCCCC2)C1=O (stereo unspecified) | – | – | – | – | ? | –
Cc1ccc(N=Nc2[nH]c3ccccc3c2O)cc1 | – | 56µM | – | ? | 14µM | –
CCCn1c(=O)c2ccccc2n2c(SCC(=O)c3ccc(F)cc3)nnc12 | · | – | · | · | –[2.33 µM] | ·
COc1ccc(S(=O)(=O)NCCc2sc(-c3cccc(C)c3)nc2C)cc1 | – | – | – | – | – | ·
Cn1ncc2c(N3CCN(c4ccc(F)cc4)CC3)ncnc21 | – | 79µM | – | – | – | ·
Cn1c(=O)cc(NCc2ccccc2)[nH]c1=O | – | – | – | – | –[2.33 µM] | –
CCc1ccc2oc(=O)cc(CN3CCN(Cc4ccccc4)CC3)c2c1 | – | – | – | – | 45µM | –
O=C(CCn1cccn1)Nc1ccc2c(c1)OCO2 | – | ? | – | ? | – | –
COc1ccc(NC(=O)NCc2cccn2Cc2ccc(F)cc2)cc1OC | – | – | – | – | – | ·
Cc1cccc(OCC(=O)NC(=S)N2CCCc3ccccc32)c1 | – | 45µM | ? | 50µM | 11µM | –
CCN(CC)c1ccc(/C=N/NC(=S)NC)c(O)c1 | – | 40µM | ? | 45µM | ? | –
CC1(C)CC(=O)C=C(C#CC2(O)CCCCC2)C1 | · | · | · | · | · | –
COc1ccc(CNC(=S)Nc2ccccc2C)cc1 | – | – | – | ? | – | 16.8µM
COc1ccccc1-c1ccc(/C=C2\C=CC(=O)O2)o1 | – | 50.1µM | – | ? | ? | –
COc1ccc(-n2nc(C(=O)N3CCCCC3)c3c4ccccc4n(C)c3c2=O)cc1Cl | – | · | – | – | – | ·
CCn1c(=O)c([N+](=O)[O-])c(NCC(O)c2ccccc2)c2ccccc21 (stereo unspecified) | – | – | – | – | – | –
SMILES | VDR inh | BAZ2B block | HP1b chromo inh | JMJD2A Tudor | G9a inh | PLK1 PBD inh
Cn1c(=O)c2c(-c3ccccc3F)c3c(nc2n(C)c1=O)-c1ccccc1C3O (stereo unspecified) | – | – | – | – | 10µM | –
Cc1ccc(N2CC(C(=O)O)CC2=O)cc1 (stereo unspecified) | – | – | – | – | – | –
O=C(O)c1ccccc1C(=O)N1CCN(Cc2ccc3c(c2)OCO3)CC1 | – | – | – | – | – | –
C[C@@H]1O[C@@H](OC[C@@H]2O[C@H](Oc3c(-c4ccc(O)cc4)oc4cc(O)cc(O)c4c3=O)[C@@H](O)[C@H](O)[C@H]2O)[C@H](O)[C@H](O)[C@H]1O | – | · | – | – | · | –
Cc1ccc(C)c(NC(=S)NCc2ccccc2)c1 | – | – | – | – | – | –
CCOC(=O)C1CCC(CN(Cc2cccc(Br)c2)S(=O)(=O)c2ccc(C)cc2)CC1 (stereo unspecified) | – | – | – | – | – | ·
O=C(/C=C/c1ccc(O)c([N+](=O)[O-])c1)c1ccc2ccccc2c1 | ? | ? | – | ? | ? | ?
COc1ccc(OC)c(S(=O)(=O)Nc2cccc(-c3ccc(N4CCCCCC4)nn3)c2)c1 | – | – | – | – | – | –
CN(C)C=Nc1nc2ccccc2nc1N1CCCC1 | – | – | – | – | 45µM | –
Cc1ccccc1CNCCSc1nnnn1C | – | – | – | – | – | ·
Cc1ccccc1N1CCN(Cc2cccc(C(=O)O)c2)CC1 | – | – | – | – | – | –
CCS(=O)(=O)c1ccc(N)cc1 | – | – | – | – | 4µM | –
